Drawing on PubChem BioAssay (NCI), this text covers growth for 82 molecules.

“And” between values parts separate entries of the source, which are not always exact repeats. Equal entries are not always repeated. This is part of a sample that, as a whole, favours compounds with a hit. Of some 83,000 tested, about 20% had one in any assay.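 Activity criterion: percent growth below 10, measured after cells in 96-well plates were exposed to a single compound concentration for 48 hours.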 Unmarked numbers belong to inactive results. The source made the active and inactive calls.

For the assay, the system named is MDA-MB-468 breast. Put plainly: NCI-60 one-dose screen, 48 h (100 = growth as untreated, 0 = no growth, -100 = all killed). The following applies: 10 µM unless noted.

As for `CC(=O)Nc1nc(C(=O)N2N=C(C)/C(=C/c3ccccc3)C2=O)cs1`, the growth was 103%.
As for `O=C(Nc1ncc(Cc2cc(C(F)(F)F)ccc2Cl)s1)C(=S)N1CCOCC1`, the figure is 84.3%.
Next, `N#Cc1c(-c2ccccc2)nc(SCC(=O)N2CCN(c3ccccc3)CC2)[nH]c1=O`: 106%.
Next, `O=C([C@@H](COCc1ccccc1)N1C(=O)[C@@H](N2C(=O)OC[C@@H]2c2ccccc2)[C@H]1/C=C/c1ccccc1)N1CCC(CCN2CCCCC2)CC1`: 64.8%; `Cc1nn(-c2ccccc2)c2nc(CCl)[nH]c(=O)c12`: 26.6%; `COc1ccc2nc(-c3ccc(Cl)cc3)cc(-c3nnc(SCC(=O)Nc4ccc(/C(C)=N\O)cc4)o3)c2c1`: 58.4%.
Regarding `CC(=O)OC1CC2C(C)(C)CCC[C@]2(C)C2=C1C(O)=C(C(C)C)C(=O)C2=O` (some centres not stated), the growth was -49.5% (active).
As to `COc1ccc(-c2ccc(-c3ccc(C(=N)N)nc3)s2)cc1`, the growth was -69.9% (active).
As for `COc1ccc(-c2cc3c4c(nc5ccccc5c4c2)CC(c2cc(OC)c(OC)c(OC)c2)O3)cc1` (configuration not stated), the figure is 26.6%; as for `COc1ccc(-c2cc3ccc(N(C)C)cc3nc2N)c(F)c1`, 4.96% (active).
Next, `N#Cc1c(-c2ccc(Cl)cc2)nc(N/N=C/c2cccc(Br)c2)nc1N1CCOCC1`: 76.7%; `Cn1cc(-c2csc(-c3cn(CCCN4CCCCC4)c4ccc(F)cc34)n2)c2cccnc21`: 91.7%.
Consider `CCCCCCCCCCCC1=NC(C)(C)CN1CCO`, for which the growth was 15%.
As for `C=C1CC[C@@H]2C(C)(C)[C@H](O)CC[C@@]2(C)[C@@H]1COc1ccc2ccc(=O)oc2c1`, the figure is 44.1%; as for `CCOc1ccc(/C=N\N=C\c2ccc(OCC)cc2)cc1`, 77%; as for `O=C(NCCCCCCNC(=O)c1c2c(nc3ccccc13)-c1cccnc1SC2)c1c2c(nc3ccccc13)-c1cccnc1SC2`, 90.4%.
Next, `Oc1c(Cl)cc(Cl)cc1C(c1cc(Cl)cc(Cl)c1O)C(Cl)(Cl)Cl`: -30.5% (active); `COc1ccc(-c2nc(-c3nc4ccc(C)cc4[nH]3)c3ccccn23)cc1`: 45.4%.
Next, `c1cnc2[nH]cc(-c3csc(-c4cn(CCCN5CCCCC5)c5ccccc45)n3)c2c1`: 70.2%; `NNC(=S)N/N=C/c1ccccn1`: 8.55% (active); `N#Cc1c(-c2ccccc2)cc(-c2ccccc2)n(CC(=O)NO)c1=O`: 43.5%.
In the case of `CN(C)c1nc(N)c(N=O)c(N)n1`, the growth is 114%.
In the case of `O=C(N/N=C/c1ccc2c(c1)OCO2)c1ccncc1`, the growth was 116% and 124%.
As for `Cc1cc(O)c(C2=NN(c3ccc(S(N)(=O)=O)cc3)C(c3ccc(N(C)C)cc3)C2)c(C)c1Cl` (configuration not stated), the figure is 91.1%; as for `CC[C@]12C=CCN3CC[C@]4(C(=C(C(=O)OC)C1)Nc1cc5c(cc14)[C@@H]1[C@H](O5)[C@@H](O)[C@@]4(CC)CC(C(=O)OC)=C5Nc6cc(O)ccc6[C@@]56CCN1C46)C32` (some centres not stated), -51% (active).
In the case of `COc1ccc2nccc(/C=C/c3ccnc4ccc(OC)cc34)c2c1`, the growth is 110%.
On to `COc1ccccc1/C=C1\COc2ccc(-c3ccccc3)cc2C1=O`, for which the growth was 3.14% (active).
On to `O=C1c2ccccc2C(=O)c2c1oc1c2c(=O)[nH]c2ccccc21`, for which the growth is -8.43% (active).
As for `O=[N+]([O-])c1cc(CCl)ccc1OCCBr`, the figure is 92.4%; as for `CN(CCCNC(=O)Cc1ccc2ccc3cccc4ccc1c2c34)CCCNc1cc(-c2ccc3ccccc3c2)nc2ccccc12`, -78.4% (active); as for `Clc1ccc(NC(Nc2ccc(Cl)cc2)C(Cl)(Cl)Cl)cc1`, 98.4% and 108%.
As for `C=C[C@]1(C)C=C2CC[C@@H]3C(C)(C)C(=O)CC[C@@]3(C)[C@@H]2CC1`, the figure is 110%; as for `Cn1c(-c2ccccc2)cc(=O)n1-c1ccccc1`, 105%; as for `COc1cc(C=C2C(=O)NC(=S)NC2=O)cc(CN2CCCC2)c1O`, 110%.
Consider `Cc1ccc2nc3ccccc3c(NCc3ccccc3)c2c1`, for which the growth was -11% (active).
As for `CCOC(=O)C(=O)C(C(=O)OCC)c1ccccc1` (configuration not stated), the figure is 111%; as for `CCN(CC)CCOc1ccc(NC(=O)C(C(C)C)N2C(=O)/C(=C/c3ccc(Br)cc3)SC2=S)cc1` (configuration not stated), 63.2%; as for `FC(F)c1nc2ccccc2n1-c1nc(N2CCOCC2)nc(N2CCOCC2)n1`, -43.2% (active).
Take `COc1ccc(C2CC(c3cccc(Nc4ccncc4)c3)=NN2c2ccc(Cl)cc2)cc1` (configuration not stated): the growth was 45.3%.
As for `COc1cc(C2=NN(C(C)=O)C(c3ccc(N4CCOCC4)cc3)C2)cc(OC)c1OC` (configuration not stated), the figure is 96.7%.
As for `C=CCn1c(SCC(=O)Nc2ccc(C(=O)/C=C/c3cccc([N+](=O)[O-])c3)cc2)nnc1-c1c[nH]c2ccccc12`, the figure is 81.9%.
Next, `O=c1oc2ccc(F)cc2c(=O)n1-c1ccc(F)cc1F`: -4.2% (active).
For the molecule `CCN1CCN(c2cc(C)nc(N(CCNc3ccnc4cc(Cl)ccc34)Cc3ccc4c(c3)OCO4)n2)CC1`, the growth is -67.6% (active).
Next, `CCOc1nc(-c2ccccc2)cc2c(O)c(C(=O)NCCCO)[nH]c(=O)c12`: 95%; `Cc1ccc(Nc2cc(Cl)c([N+](=O)[O-])cc2[N+](=O)[O-])cc1`: -65.8% (active).
As for `COC(=O)/C=C1/SC(N2N=C(c3cccs3)CC2c2ccc(F)cc2)=NC1=O` (configuration not stated), the figure is 36.7%.
As for `CC(=O)c1ccc(Br)c([N+](=O)[O-])c1`, the figure is 112%; as for `COc1ccc2[nH]c(-c3ccccc3)cc2c1`, 96.9%.
As to `C=C(CNCCc1ccc(O)cc1)[C@@H]1CC[C@]2(CO)CC[C@]3(C)[C@H](CC[C@@H]4[C@@]5(C)CCC(N)C(C)(C)[C@@H]5CC[C@]43C)[C@@H]12` (some centres not stated), the growth is -88.4% (active).
As for `NC(=S)Cc1ccccc1`, the figure is 89.8%; as for `COC(=O)c1c(C)nc(C)c2c1C(=O)C(Br)=C(NCCCCO)C2=O`, 29.5%.
As for `C#Cc1cccc(Nc2ncnc3cc(OCCOC)c(OCCOC)cc23)c1`, the figure is -4.78% (active).
As for `CCN(CC)CCCC(C)Nc1ccnc2ccc(Oc3ccccc3)cc12` (configuration not stated), the figure is 54.7%; as for `Cc1oc2c(Cc3ccc(NC(=O)c4ccc(Cl)cc4)cc3)ncnc2c1C(=O)NO`, 92.1%; as for `CCN(CC)CCOc1nc2ccc(OC)cc2c2c1-c1ccc(OC)cc1C2=O`, 51.9%.
For the molecule `Nc1ccc(-c2nnc(SCc3ccc(O)c4ncccc34)o2)cc1`, the growth was -20.7% (active).
Next, `NCCn1cc(-c2nc(-c3c[nH]c4ncccc34)cs2)c2cc(F)ccc21`: 64.9%; `Cn1c(=O)c2c(nc(Br)n2CC(=O)Nc2ccc(F)cc2)n(C)c1=O`: 109%; `CN1CCN(CCOc2ccc(-c3cnc4c(-c5ccccc5F)cnn4c3)cc2)CC1`: 45.6%.
Next, `COc1cc2cc(NCc3ccc(OC(F)F)cc3)nc(C)c2cc1OC`: 64.4%; `COC[C@@]1(C)CC[C@]2(C)CC[C@]3(C)C(=CC[C@@H]4[C@@]5(C)CCCNC(C)(C)[C@@H]5CC[C@]43C)C2C1` (some centres not stated): 50.9%; `COc1ccc(Nc2[nH]n3c(=O)cc(-c4ccccc4)nc3c2C(=O)Nc2ccc(C)cc2)c(OC)c1`: 58.6%.
As for `CN(CCC(=O)/C(=C\c1ccccc1)c1ccc(Cl)cc1)Cc1ccccc1`, the figure is -35.2% (active); as for `Cc1ccc(-c2csc(NC(=O)N3CCN(c4cc5c(cc4F)c(=O)c(C(=O)O)cn5C4CC4)CC3)n2)cc1`, -5.11% (active); as for `O=C1CC(c2nc3ccccc3s2)CN1C1CCCCC1` (configuration not stated), 104%.
Turning to `COC(=O)c1ccc2c(c1)nc(-c1ccc(Cl)cc1)n2-c1cc(C(C)(C)C)[nH]n1`, the growth is 37.4%.
On to `Cc1ccc(-c2csc(NC(=O)CSc3nc(N)cc(N)n3)n2)cc1`, for which the growth was 11.6%.
Next, `NC(CSC(c1ccccc1)(c1ccccc1)c1ccc2c(c1)OCO2)C(=O)O` (configuration not stated): -56.6% (active); `Nc1n[nH]c2cccc(C#Cc3cccc(C(=O)Nc4cc(C(F)(F)F)cc(C(F)(F)F)c4)c3)c12`: 87.5%.
As for `CCCCN(Cc1ccc(C(=O)NO)cc1)C(=O)Nc1ccc(OCCCCCCCCCn2cc(CCCCC(=O)N[C@H](C(=O)N3C[C@H](O)C[C@H]3C(=O)NCc3ccc(-c4scnc4C)cc3)C(C)(C)C)nn2)cc1`, the figure is 0.0949% (active); as for `CC(=O)c1ccc(N2C(=O)c3ccc(Oc4ccccc4)cc3C2=O)cc1`, 105%; as for `N#Cc1ccc(/C=N/NC(=O)c2[nH]c3ccc(Br)cc3c2-c2ccccc2)s1`, 11.4%.
As for `CCc1cc(Cl)c(OC)c(C(=O)NCC2CCCN2CC)c1O` (configuration not stated), the figure is 77.1%; as for `Cc1ccc(-c2nc(/C=N/Nc3cc(C)nc4ccc(Cl)cc34)c(C)o2)cc1`, -76% (active); as for `Oc1ccc(Nc2ccccc2)cc1`, 86.4%.
Take `COC(=O)[C@]12CC[C@@H](C)[C@H](C)[C@@H]1C1=CC[C@@H]3[C@@]4(C)C[C@@H](OC(C)=O)[C@H](OC(C)=O)[C@@](C)(COC(C)=O)[C@@H]4[C@H](O)C[C@@]3(C)[C@]1(C)CC2`: the growth is -6.62% (active).
As to `FC(F)(F)c1cc(Br)cc(-c2cc(-c3ccc4c(c3)OCCO4)[nH]n2)c1`, the growth is 40.6%.
As for `CC(=O)Nc1ccc(C(=O)CCl)cc1`, the figure is 8.65% (active).
As for `O=S(=O)(O)c1ccc(N=NSc2ccc3ccccc3c2)cc1`, the figure is 108%; as for `Cc1ccc(S(=O)(=O)N(CCC(=O)O)c2ccccc2)cc1`, 113%.
On to `CCCCCCCCCCCC[S+](C)CC(=O)[O-]` (configuration not stated), for which the growth was -53.1% (active).
As for `COc1ccc(/C=C(/C(=O)N2CCN(c3ccc(C)cc3)CC2)c2cc(OC)c(OC)c(OC)c2)cc1N`, the figure is 29.6%.
